One assay has as its target POU1 (OCT1 POU domain) (human, UniProt P14859 260-458). The experiment in a line: EMSA-SELEX-seq; no BOB1; 20 mM Tris-HCl pH 7.6, 140 mM NaCl, 10% glycerol, 0.5 mM EDTA, 0.05% Triton X-100, 0.1 mg/mL BSA, 0.1 mg/mL poly(dI-dC), 5 mM DTT, room temperature, 20 min; high values mean tight binding. Particulars: protein: recombinant; dsDNA, one strand shown. Summed up: (§1)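 Tagged POU-domain proteins were expressed in E. coli BL21, purified under denaturing conditions and renatured. Then 30 ng was mixed with 300 ng of a PCR-amplified double-stranded random 35-nt library, with or without 28 ng coactivator protein, in 20 μL Tris–HCl pH 7.6 binding buffer for 20 min at RT. Complex bands were cut from native 6% PAGE, eluted and PCR-amplified over four rounds, then Illumina-sequenced. Binding preference is the percentage of sequenced 8-mers matching a motif pattern.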
In general terms: In EMSA bound probe runs differently from free probe, usually more slowly.

For a further assay, the target named is T1, POU2 (OCT2 POU domain) (human, UniProt P09086 175-386).
T1 sequence: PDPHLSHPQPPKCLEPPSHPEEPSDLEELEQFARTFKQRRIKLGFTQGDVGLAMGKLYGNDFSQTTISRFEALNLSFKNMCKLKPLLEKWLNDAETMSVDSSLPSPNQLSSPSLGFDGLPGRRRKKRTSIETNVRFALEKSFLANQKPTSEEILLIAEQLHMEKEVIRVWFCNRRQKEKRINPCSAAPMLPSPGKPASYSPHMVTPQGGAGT
The assay is described as above. Particulars: protein: recombinant; dsDNA, one strand shown. Summed up: as §1

Assay [1] has as its target POU1 (OCT1 POU domain);BOB1 (OBF1, OCA-B) (human;human, UniProt P14859;Q16633 260-458;1-256, |). Briefly: EMSA-SELEX-seq; with BOB1 (ternary complex band); 20 mM Tris-HCl pH 7.6, 140 mM NaCl, 10% glycerol, 0.5 mM EDTA, 0.05% Triton X-100, 0.1 mg/mL BSA, 0.1 mg/mL poly(dI-dC), 5 mM DTT, room temperature, 20 min; high values mean tight binding. Particulars: protein: recombinant;recombinant; copies: 1;1; dsDNA, one strand shown. In short, it runs like this: as §1

The target in assay [2] is T2, POU2 (OCT2 POU domain);BOB1 (OBF1, OCA-B) (human;human, UniProt P09086;Q16633 175-386;1-256, |).
T2 sequence 1: T1 sequence
T2 sequence 2: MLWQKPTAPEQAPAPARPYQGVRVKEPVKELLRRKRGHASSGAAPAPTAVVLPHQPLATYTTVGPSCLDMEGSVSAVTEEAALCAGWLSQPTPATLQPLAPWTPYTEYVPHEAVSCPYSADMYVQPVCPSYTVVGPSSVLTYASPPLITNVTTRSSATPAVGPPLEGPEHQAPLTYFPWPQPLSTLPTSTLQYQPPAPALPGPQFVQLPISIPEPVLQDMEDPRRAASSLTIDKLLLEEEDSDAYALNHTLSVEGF
The description is as above. Particulars: protein: recombinant;recombinant; copies: 1;1; dsDNA, one strand shown. In short, it runs like this:
as §1

Sequence of POU1 (OCT1 POU domain) (P14859 260-458): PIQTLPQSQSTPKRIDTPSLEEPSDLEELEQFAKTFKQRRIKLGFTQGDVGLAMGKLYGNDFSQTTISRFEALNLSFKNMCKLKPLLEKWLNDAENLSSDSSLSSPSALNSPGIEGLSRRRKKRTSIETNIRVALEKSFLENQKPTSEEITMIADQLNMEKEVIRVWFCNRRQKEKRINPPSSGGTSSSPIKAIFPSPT

Take ACAAGAAA: the binding signal with POU1 (OCT1 POU domain) is 0.0366 % of ANNNNAAN 8-mers; with POU2 (OCT2 POU domain) it was 0.0437 % of ANNNNAAN 8-mers; in assay [1] it was 0.0386 % of ANNNNAAN 8-mers; in assay [2], 0.0322 % of ANNNNAAN 8-mers.
Taken in the same sequence, the figures for ATTAAAAG were 0.149 % of ANNNNAAN 8-mers, 0.171 % of ANNNNAAN 8-mers, 0.115 % of ANNNNAAN 8-mers and 0.102 % of ANNNNAAN 8-mers.
Taken in the same sequence, the figures for ATGAAAAC were 0.0717 % of ANNNNAAN 8-mers, 0.0604 % of ANNNNAAN 8-mers, 0.0956 % of ANNNNAAN 8-mers and 0.0586 % of ANNNNAAN 8-mers.
For AAGGTAAT, in that order: 0.122 % of ANNNNAAN 8-mers, 0.163 % of ANNNNAAN 8-mers, 0.0925 % of ANNNNAAN 8-mers and 0.128 % of ANNNNAAN 8-mers.
Consider ACGTCAAA, for which the binding signal with POU1 (OCT1 POU domain) was 0.0271 % of ANNNNAAN 8-mers; with POU2 (OCT2 POU domain), 0.0178 % of ANNNNAAN 8-mers; in assay [1] it was 0.0371 % of ANNNNAAN 8-mers; in assay [2] it was 0.0173 % of ANNNNAAN 8-mers.
As to AGTCAAAC, the binding signal with POU1 (OCT1 POU domain) is 0.0763 % of ANNNNAAN 8-mers; in the assay with POU2 (OCT2 POU domain), 0.042 % of ANNNNAAN 8-mers; in assay [1] it was 0.122 % of ANNNNAAN 8-mers; in assay [2], 0.0545 % of ANNNNAAN 8-mers.
Consider ATCCCAAC, for which the binding signal with POU1 (OCT1 POU domain) is 0.0137 % of ANNNNAAN 8-mers; with POU2 (OCT2 POU domain), 0.0213 % of ANNNNAAN 8-mers; in assay [1] it was 0.0172 % of ANNNNAAN 8-mers; in assay [2], 0.014 % of ANNNNAAN 8-mers.
Taken in the same sequence, the figures for AACACAAG were 0.0194 % of ANNNNAAN 8-mers, 0.0253 % of ANNNNAAN 8-mers, 0.0219 % of ANNNNAAN 8-mers and 0.0206 % of ANNNNAAN 8-mers.
ATGTTAAG: the binding signal is 0.128 % of ANNNNAAN 8-mers in the assay with POU1 (OCT1 POU domain), 0.146 % of ANNNNAAN 8-mers in the assay with POU2 (OCT2 POU domain), 0.0835 % of ANNNNAAN 8-mers in assay [1] and 0.0966 % of ANNNNAAN 8-mers in assay [2].
For the sequence AGCTAAAT, the binding signal with POU1 (OCT1 POU domain) was 0.0652 % of ANNNNAAN 8-mers; with POU2 (OCT2 POU domain), 0.0633 % of ANNNNAAN 8-mers; in assay [1], 0.0738 % of ANNNNAAN 8-mers; in assay [2], 0.0479 % of ANNNNAAN 8-mers.
For ATTAAAAT, in that order: 0.614 % of ANNNNAAN 8-mers, 0.636 % of ANNNNAAN 8-mers, 0.228 % of ANNNNAAN 8-mers and 0.204 % of ANNNNAAN 8-mers.
For AATCGAAT, in that order: 0.087 % of ANNNNAAN 8-mers, 0.0926 % of ANNNNAAN 8-mers, 0.078 % of ANNNNAAN 8-mers and 0.0916 % of ANNNNAAN 8-mers.
For AGCTAAAA, in that order: 0.0282 % of ANNNNAAN 8-mers, 0.038 % of ANNNNAAN 8-mers, 0.0425 % of ANNNNAAN 8-mers and 0.0338 % of ANNNNAAN 8-mers.
Regarding ATTACAAC, the binding signal with POU1 (OCT1 POU domain) is 0.0313 % of ANNNNAAN 8-mers; with POU2 (OCT2 POU domain), 0.042 % of ANNNNAAN 8-mers; in assay [1], 0.0258 % of ANNNNAAN 8-mers; in assay [2], 0.0223 % of ANNNNAAN 8-mers.
Taken in the same sequence, the figures for ATTCGAAC were 0.0351 % of ANNNNAAN 8-mers, 0.046 % of ANNNNAAN 8-mers, 0.0324 % of ANNNNAAN 8-mers and 0.0396 % of ANNNNAAN 8-mers.
For AGTTGAAG, in that order: 0.0355 % of ANNNNAAN 8-mers, 0.0316 % of ANNNNAAN 8-mers, 0.0398 % of ANNNNAAN 8-mers and 0.0338 % of ANNNNAAN 8-mers.
Taken in the same sequence, the figures for AACGTAAA were 0.0816 % of ANNNNAAN 8-mers, 0.0639 % of ANNNNAAN 8-mers, 0.0843 % of ANNNNAAN 8-mers and 0.0578 % of ANNNNAAN 8-mers.
For ATCCGAAT, the binding signal with POU1 (OCT1 POU domain) was 0.0542 % of ANNNNAAN 8-mers; with POU2 (OCT2 POU domain) it was 0.0748 % of ANNNNAAN 8-mers; in assay [1] it was 0.0496 % of ANNNNAAN 8-mers; in assay [2], 0.066 % of ANNNNAAN 8-mers.
Taken in the same sequence, the figures for AATAGAAG were 0.0534 % of ANNNNAAN 8-mers, 0.0587 % of ANNNNAAN 8-mers, 0.0558 % of ANNNNAAN 8-mers and 0.057 % of ANNNNAAN 8-mers.
For ACATTAAT, in that order: 0.165 % of ANNNNAAN 8-mers, 0.215 % of ANNNNAAN 8-mers, 0.0777 % of ANNNNAAN 8-mers and 0.102 % of ANNNNAAN 8-mers.
For AGAAGAAG, in that order: 0.029 % of ANNNNAAN 8-mers, 0.0547 % of ANNNNAAN 8-mers, 0.0379 % of ANNNNAAN 8-mers and 0.0454 % of ANNNNAAN 8-mers.
ATGACAAC: the binding signal with POU1 (OCT1 POU domain) was 0.0259 % of ANNNNAAN 8-mers; with POU2 (OCT2 POU domain), 0.0207 % of ANNNNAAN 8-mers; in assay [1], 0.0277 % of ANNNNAAN 8-mers; in assay [2] it was 0.0355 % of ANNNNAAN 8-mers.
With AGTACAAG, the binding signal is 0.029 % of ANNNNAAN 8-mers with POU1 (OCT1 POU domain), 0.0253 % of ANNNNAAN 8-mers with POU2 (OCT2 POU domain), 0.0359 % of ANNNNAAN 8-mers in assay [1] and 0.0297 % of ANNNNAAN 8-mers in assay [2].
Taken in the same sequence, the figures for AAAGAAAC were 0.0355 % of ANNNNAAN 8-mers, 0.0339 % of ANNNNAAN 8-mers, 0.0433 % of ANNNNAAN 8-mers and 0.0371 % of ANNNNAAN 8-mers.
Consider ATTTCAAG, for which the binding signal with POU1 (OCT1 POU domain) was 0.0542 % of ANNNNAAN 8-mers; with POU2 (OCT2 POU domain), 0.0495 % of ANNNNAAN 8-mers; in assay [1] it was 0.055 % of ANNNNAAN 8-mers; in assay [2], 0.0561 % of ANNNNAAN 8-mers.
For ATCAAAAT, in that order: 0.095 % of ANNNNAAN 8-mers, 0.0932 % of ANNNNAAN 8-mers, 0.106 % of ANNNNAAN 8-mers and 0.0743 % of ANNNNAAN 8-mers.
Taken in the same sequence, the figures for ACAATAAG were 0.0339 % of ANNNNAAN 8-mers, 0.042 % of ANNNNAAN 8-mers, 0.0375 % of ANNNNAAN 8-mers and 0.0396 % of ANNNNAAN 8-mers.
Taken in the same sequence, the figures for AGTCGAAC were 0.0221 % of ANNNNAAN 8-mers, 0.0224 % of ANNNNAAN 8-mers, 0.0199 % of ANNNNAAN 8-mers and 0.0239 % of ANNNNAAN 8-mers.
AGACGAAG: the binding signal was 0.0198 % of ANNNNAAN 8-mers with POU1 (OCT1 POU domain), 0.019 % of ANNNNAAN 8-mers in the assay with POU2 (OCT2 POU domain), 0.0203 % of ANNNNAAN 8-mers in assay [1] and 0.0272 % of ANNNNAAN 8-mers in assay [2].

Source of the values: article PMC10812921, “Transcriptional Coactivator BOB1 (OBF1, OCA-B) Modulates the Specificity of DNA Recognition by the POU-Domain Factors OCT1 and OCT2 in a Monomeric Configuration”.
